Source: PubChem BioAssay AID1688 (National Center for Advancing Translational Sciences (NCATS), 2009)
In all, about 220,000 compounds went through this assay and about 2,400 (1.1%) were called active. Another 7% or so got no clear call; they are omitted. Calls follow the shape of the dose curve; as a rule, active = well fitted inhibition curve with a large enough effect; inconclusive = small, poorly fitted or top-dose-only effect, or effect the other way; inactive = no such curve, though single readings can be large or run the other way. The full list was thinned out, with actives kept by preference.

Test: qHTS Multiplex Assay to Identify Dual Action Probes in a Cell Model of Huntington: Aggregate Formation (GFP); also: nearly all actives have a fitted effect of over 60% in size
Details: PC12 HttQ103-GFP aggregates, Acumen cytometry, 40 h; series mostly up to 9.22 µM; activity change, negative = inhibition: at the top concentration
Description: NIH Chemical Genomics Center [NCGC]
NIH Molecular Libraries Probe Production centers Network [MLPCN]
Assay Submitter (PI): Wei Zheng
Huntington's disease is a neurodegenerative disorder caused by a trinucleotide repeat expansion in Exon 1 of the Huntingtin gene. The CAG trinucleotide encodes glutamine and polyglutamine expansions cause cell death in selective areas of the brain. Huntington polyglutamine repeats have the tendency to form aggregates which are observable in later stages of the disease. The exact nature of the aggregates, whether toxic, protective, or insignificant, is unclear.
A stable PC12 cell line containing a gene fusion of Exon 1 of the Huntingtin gene linked to GFP under the control of the inducible ecdysone promoter were used as the cell-based model of Huntington Disease for high throughput screening. Exon 1 of the Huntingtin gene contained an expansion of 103 polyglutamines (Q103) which, when expressed, caused cell death and distinct, bright GFP aggregates. The amount of cell death and the size and intensity of GFP aggregates increased over time and induction level. The cell death were quantified with a measurement of ATP content in the cells. A maximal 40-50% of cell death was observed when the Huntington gene was induced in this cell line.
We optimized this assay in a homogeneous 1536 well format. A quantitative high throughput screen (qHTS) was conducted on the PC12 cells which were induced to express the toxic fusion construct. Small molecules which reduced aggregate formation were identified bu using a laser scanning cytometer calibrated to detect the aggregates in cell lysates.
PC12 cells stably containing a construct with an ecdysone inducible promoter expressing GFP fused to the exon 1 of HTTQ103 (Huntington protein which containing a 103 ployglutamine expansion) were used.
NCGC Assay Protocol Summary:
Sequence, Parameter, Description
1, Reagent, 5 uL 1500 cells/well 1536 TC treated White clear bottom plate
2, Compound, 23 nL Tebufenozide inducer (100 nM final) to all columns
3, Compound, 23 nL 40 uM to 0.5 nM Libraries
5, Reagent, 5 ul ATPLite cell death assay reagent
6, Detector, Aggregate quantitation by Acumen Explorer
Media consisted of phenol red free DMEM + 5% equine serum (Hyclone # SH30072.03 ), 5% supplemented Bovine Calf Serum (Hyclone # SH30074.03 ), 1x pen/strep, no G418
Acumen Explorer was used to quantitate GFP aggregates using the following criteria: […] laser excitation, 500-530 nm emission, the PMT was set at a voltage of 450 volts, and objects ranging in size of […] in size having a signal of 6 STDEV above background were collected.
Control columns: 1 = DMSO, 2= 2 uM teb dilns (1:1), 4 = 100 nM Teb inducer. Sample columns received 100 nM Teb.
% is scaled to controls: 0 for no effect and ±100 for the full control effect; potency is read from the fitted curve at half-maximal effect.

Activity change, negative = inhibition, inactive:
O=C(O)c1cccc(NC(=O)c2cc(-c3cccc(Cl)c3)nc3ccccc23)c1 14% [at 46.1 µM]
C/[N+]([O-])=C\c1ccc([N+](=O)[O-])o1 1.96% [at 46.1 µM]
O=[N+]([O-])C(=c1ccc2c(c1)N1C3=C(CCCC3)CC3CCCCC31N=2)[N+](=O)[O-] (stereo unspecified) -2.2%
COC(=O)c1sccc1NC(=O)CC1C(=O)NCCN1C(=O)Nc1ccc(F)cc1F (stereo unspecified) -10.3%
CCOC(=O)N/N=C1\CC(C)S(=O)(=O)c2ccc(Cl)cc21 (stereo unspecified) 2.2%
O=C(NCCCn1ccnc1)C(=O)NCC1OCCN1S(=O)(=O)c1cc(F)ccc1F (stereo unspecified) 8.85%
Cc1ccc(CSc2nnc(-c3cnccn3)n2C)cc1 -6.59%
COc1cccc(Nc2nnc(SCC(=O)N3CC(=O)Nc4ccccc43)s2)c1 -23.2%
CCc1ccc(S(=O)(=O)NCC(O)COc2ccc(OC)cc2)cc1 (stereo unspecified) -7.53%
Cc1cc(N)n(-c2ccc(S(=O)(=O)N3CCCC3)cc2[N+](=O)[O-])n1 -12.1%
CC(CNS(=O)(=O)c1ccc(Br)cc1)CN(C)C (stereo unspecified) -16.9%
c1ccc(-c2nc(NCc3ccco3)c3ccccc3n2)cc1 11.2% [at 46.1 µM]
COc1ccc(C(=O)NC(=S)NNC(=O)CCc2ccccc2)cc1 -24% [at 46.1 µM]
Cc1onc(-c2ccccc2)c1C(=O)N1CCOCC1 -8.31% [at 46.1 µM]
CCOc1ccc(NC(=O)c2ccccc2NS(C)(=O)=O)cc1 20.3%
COC(C(=O)Nc1ccc(C(C)=O)cc1)c1ccccc1 (stereo unspecified) 3.95% [at 46.1 µM]
COc1ccccc1CNC(=O)CCn1c(=O)sc2ccccc21 0.103% [at 46.1 µM]
COc1ccc(-c2nc3cc([N+](=O)[O-])ccc3o2)cc1OC -3.14%
COc1ccc(-c2nnc(SCC(=O)c3cccs3)o2)c(OC)c1 17.5% [at 46.1 µM]
Cc1ccc(S(=O)(=O)NNC(=S)NC(C)(C)C)cc1 -5.96%
CC(=O)c1cccc(NC(=O)Nc2ccc(C)cc2)c1 -23.6% [at 46.1 µM]
Cc1ccc(S(=O)(=O)N2CCN(C(=O)COC(=O)c3c(C)noc3C)CC2)c(C)c1 -9.73%
COc1ccccc1N(C)S(=O)(=O)c1ccc(C(=O)NC2CCCCCC2)cc1 21.4%
CC(=O)NC(=S)Nc1ccc(NC(=O)c2cccnc2)cc1 -4.87%
CC(=O)NC(=O)c1ccccc1O 1.25% [at 46.1 µM]
CCN(CC)S(=O)(=O)c1ccc(N(C)CCc2ccc(OC)c(OC)c2)nc1 -4.47% [at 46.1 µM]
O=C1CC2(CC(c3ccc(Cl)cc3)=NO2)C(=O)N1c1ccccc1 (stereo unspecified) -18.5%
O=C(N/N=C/c1cccc([N+](=O)[O-])c1)c1ccncc1 7.45%
CCOC(=O)c1ccc(N=C2SC(C(=O)NC)CC(=O)N2CCc2ccccc2)cc1 (stereo unspecified) -13.4%
COc1cc2c(cc1OC)[C@@H](Cc1cc(OC)c(OC)c(OC)c1)[N+](C)(CCCOC(=O)CC/C=C/CCC(=O)OCCC[N+]1(C)CCc3cc(OC)c(OC)cc3[C@H]1Cc1cc(OC)c(OC)c(OC)c1)CC2 (stereo partly specified) -4.74% [at 46.1 µM]
O=C(N/N=C\c1cccc(Br)c1)c1ccccc1-n1cccc1 -0.974% [at 46.1 µM]
Clc1ccc(CSc2nnc3c(n2)[nH]c2ccccc23)cc1 -6.63%
Cc1cccc(NC(=O)c2sc3nc4c(c(-c5ccco5)c3c2N)CCC4)c1 -5.16% [at 46.1 µM]
Cc1cc(=O)[nH]c(SCC(=O)Nc2ccc(Br)cc2)n1 -8.52%
OCC(CO)NC1C[C@](O)(CO)[C@@H](O)[C@H](O)[C@H]1O (stereo partly specified) -1.34% [at 46.1 µM]
O=C(Nc1cn(-c2ccccc2)nc1-c1ccccc1)c1ccccc1 -21% [at 46.1 µM]
CC(C)(C)C(=O)NNC(=O)c1ccc(Oc2cc(Cl)cc(Cl)c2)o1 -4.94%
Cn1nnc(NC(=S)NC(=O)c2ccccc2)n1 11.7%
COc1ccc(C(=O)Nc2ccc(S(=O)(=O)NC(C)C)cc2)cc1 -3.78% [at 46.1 µM]
COc1ccc(-c2cc(C(F)(F)F)nc(SCCC(=O)NCc3ccco3)n2)cc1 -15.2% [at 46.1 µM]
CN1CCN(S(=O)(=O)c2ccc(NC(=O)c3ccco3)cc2)CC1 11.2% [at 46.1 µM]
Cc1c(CCC(=O)O)c(=O)oc2cc3occ(-c4ccccc4)c3cc12 -3.15%
Cc1cc(Cl)ccc1NNC(=O)c1snnc1C 3.92%
Cc1ccc(C(=O)Nc2nnc(-c3cccs3)s2)cc1C 0.134% [at 46.1 µM]
COc1ccc(-c2[nH]ncc2/C=N/NC(=O)c2cc(Br)ccc2O)c(OC)c1 -30.4% [at 46.1 µM]
CCC(=O)N1CCCc2ccccc21 -7.24%
O=C(O)c1cccnc1Sc1ncnc2sc3c(c12)CCC3 -1.62%
Cn1nnc(NC(=O)CSc2ncn[nH]2)n1 -1.4% [at 46.1 µM]
CN(C)N=Nc1ccc2nc[nH]c2c1 9.84%
COc1ccc(NC(=O)C(C)SCc2ccccc2)cc1 (stereo unspecified) 9.72%
O=S(=O)(c1ccc(F)cc1)N1CC=C(c2ccccc2)CC1 -11.9%
CN(C)c1ccc(/C=N/N(Cc2ccccc2)c2ccccc2)cc1 0.998% [at 46.1 µM]
COCCn1c(C)cc(C(=O)CSc2nc3ccccc3c(=O)n2C(C)COC)c1C (stereo unspecified) -9.69% [at 46.1 µM]
Cc1ccc2c(c1)c1ncn(Cc3ccc(F)cc3)c(=O)c1n2C -13.6%
CN(NC(=O)c1ccccc1F)c1nc(C(F)(F)F)nc2ccccc12 -0.998% [at 46.1 µM]
O=C1CCCN1CCCNc1ncnc2c1[nH]c1ccccc12 10.3% [at 46.1 µM]

Potency, active:
O=C(Nc1cccc(Cl)c1)Nc1ccccc1NS(=O)(=O)c1cccs1 11.2 µM
COc1ccc(Cn2c(=O)sc3ccccc32)cc1OC 0.631 µM
Cc1nc2ccccc2c(C)c1C(=O)c1ccc(F)cc1 7.94 µM
O=c1c2ccccc2nc2n1C(CSCc1ccccc1)CS2 (stereo unspecified) 11.2 µM
COc1ccc(NS(=O)(=O)c2ccc(NC(=S)NC(=O)CC(C)C)cc2)cc1 22.4 µM
O=C(Cc1ccc(Cl)c(Cl)c1)Nc1ccc(SC(F)F)cc1 12.6 µM
COc1ccc(-c2cc(C(F)(F)F)nc(S(C)(=O)=O)n2)cc1OC 10 µM
Cc1nc(CNS(=O)(=O)c2ccc(Oc3ccccc3)cc2)cs1 10 µM
N#Cc1c(NC(=O)c2ccc(N3CCOCC3)c([N+](=O)[O-])c2)sc2c1CCCC2 5.62 µM
Clc1ccc2nc(-c3ccccc3)nc(C(Cl)Cl)c2c1 1.41 µM
Cc1c(C(=O)OC(C)C)sc(NC(=O)c2cccnc2)c1C#N 11.2 µM
Fc1ccc2[nH]c3c(N4CCN(Cc5ccc6c(c5)OCO6)CC4)ncnc3c2c1 3.55 µM
O=C(CNC(=O)OCc1ccccc1)Oc1cc2oc(=O)cc(-c3ccccc3)c2cc1Cl 7.08 µM
COC(=O)C(C)Sc1nc2c(c(=O)n(C)c(=O)n2C)n1Cc1cccc(C)c1 (stereo unspecified) 28.2 µM
COc1ccc2c(c1)OC(O)(C(F)(F)C(F)F)CC2=O (stereo unspecified) 20 µM
